Results reported in the supplement of paper PMC8728848.
Shown is part of a subset that was picked to be rich in the strongest signals.

How the values were obtained:
Experiment in all cases: glycan array binding signal (z-score within array); higher = stronger binding
Settings in all cases: glycan notation: IUPAC condensed, linker removed
[1] = target: Fuc(a1-2)Gal(b1-3)GalNAc(a1-3)[Fuc(a1-2)]Gal(b1-4)GlcNAc
Procedure, shortened: (§1)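 Glycan array data came from 3228 arrays in the Consortium for Functional Glycomics database, and only arrays with an available protein sequence were kept. Glycan names were put into IUPAC-condensed notation, and columns mapping to the same glycan were averaged. The binding signal is a within-array Z-score, averaged across arrays of one protein sequence run at different concentrations or buffers and across linkers. A negative Z-score can be read as non-binding.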

[2] = target: Fuc(a1-2)Gal(b1-3)[Fuc(a1-4)]GlcNAc
Procedure, shortened: as §1

Fuc(a1-2)Gal(b1-4)Glc = target: Fuc(a1-2)Gal(b1-4)Glc
Procedure, shortened: as §1

[3] = target: Fuc(a1-2)Gal(b1-4)GlcNAc(b1-2)[Fuc(a1-2)Gal(b1-4)GlcNAc(b1-4)]Man(a1-3)[Fuc(a1-2)Gal(b1-4)GlcNAc(b1-2)Man(a1-6)]Man(b1-4)GlcNAc(b1-4)GlcNAc
Procedure, shortened: as §1

Fuc(a1-2)[Gal(a1-3)]Gal = target: Fuc(a1-2)[Gal(a1-3)]Gal
Procedure, shortened: as §1

[4] = target: Fuc(a1-2)[Gal(a1-3)]Gal(b1-3)GlcNAc(b1-2)Man(a1-3)[Fuc(a1-2)[Gal(a1-3)]Gal(b1-3)GlcNAc(b1-2)Man(a1-6)]Man(b1-4)GlcNAc(b1-4)GlcNAc
Procedure, shortened: as §1

[5] = target: Fuc(a1-2)[GalNAc(a1-3)]Gal(b1-4)[Fuc(a1-3)]GlcNAc(b1-3)GalNAc
Procedure, shortened: as §1

[6] = target: Fuc(a1-2)[GalNAc(a1-4)]Gal(b1-4)GlcNAc
Procedure, shortened: as §1

[7] = target: Fuc(a1-3)[Gal(b1-4)]GlcNAc(b1-2)Man(a1-3)[Fuc(a1-3)[Gal(b1-4)]GlcNAc(b1-2)Man(a1-6)]Man(b1-4)GlcNAc(b1-4)[Fuc(a1-6)]GlcNAc
Procedure, shortened: as §1

[8] = target: Fuc(a1-3)[Gal3S(b1-4)]GlcNAc6S
Procedure, shortened: as §1

Gal(a1-2)Gal = target: Gal(a1-2)Gal
Procedure, shortened: as §1

Gal(a1-3)Gal(b1-4)Glc = target: Gal(a1-3)Gal(b1-4)Glc
Procedure, shortened: as §1

[9] = target: Gal(a1-3)Gal(b1-4)GlcNAc(b1-2)Man
Procedure, shortened: as §1

[10] = target: Gal(a1-3)Gal(b1-4)GlcNAc(b1-2)Man(a1-3)[Gal(a1-3)Gal(b1-4)GlcNAc(b1-2)Man(a1-6)]Man(b1-4)GlcNAc(b1-4)GlcNAc
Procedure, shortened: as §1

[11] = target: Gal(a1-3)[Gal(a1-4)]Gal(b1-4)GlcNAc
Procedure, shortened: as §1

[12] = target: Gal(a1-4)Gal(b1-4)GlcNAc(b1-2)Man(a1-3)[Gal(a1-4)Gal(b1-4)GlcNAc(b1-2)Man(a1-6)]Man(b1-4)GlcNAc(b1-4)GlcNAc
Procedure, shortened: as §1

[13] = target: Gal(b1-3)GalNAc(a1-3)[Fuc(a1-2)]Gal(b1-4)GlcNAc
Procedure, shortened: as §1

[14] = target: Gal(b1-3)GlcNAc(b1-3)Gal(b1-3)GlcNAc
Procedure, shortened: as §1

[15] = target: Gal(b1-3)GlcNAc(b1-3)Gal(b1-4)GlcNAc(b1-6)[Gal(b1-3)GlcNAc(b1-3)]Gal(b1-4)Glc
Procedure, shortened: as §1

[16] = target: Gal(b1-3)GlcNAc(b1-6)Gal(b1-4)GlcNAc
Procedure, shortened: as §1

[17] = target: Gal(b1-3)[Fuc(a1-4)]GlcNAc
Procedure, shortened: as §1

[18] = target: Gal(b1-4)GalNAc(a1-3)[Fuc(a1-2)]Gal(b1-4)GlcNAc
Procedure, shortened: as §1

[19] = target: Gal(b1-4)GlcNAc(b1-2)Man(a1-3)Man(b1-4)GlcNAc(b1-4)GlcNAc
Procedure, shortened: as §1

[20] = target: Gal(b1-4)GlcNAc(b1-2)Man(a1-3)[GlcNAc(b1-4)][Gal(b1-4)GlcNAc(b1-2)Man(a1-6)]Man(b1-4)GlcNAc(b1-4)GlcNAc
Procedure, shortened: as §1

[21] = target: Gal(b1-4)GlcNAc(b1-3)Gal(b1-4)GlcNAc(b1-3)Gal(b1-4)GlcNAc(b1-3)Gal(b1-4)GlcNAc(b1-2)Man(a1-3)[Gal(b1-4)GlcNAc(b1-3)Gal(b1-4)GlcNAc(b1-3)Gal(b1-4)GlcNAc(b1-3)Gal(b1-4)GlcNAc(b1-2)Man(a1-6)]Man(b1-4)GlcNAc(b1-4)GlcNAc
Procedure, shortened: as §1

[22] = target: Gal(b1-4)GlcNAc(b1-3)[Fuc(a1-3)GlcNAc(b1-6)]Gal(b1-4)Glc
Procedure, shortened: as §1

B1: PX9961KLbvu-535-38-535 (Bacteroides vulgatus) (protein)
chain: DKAYTDAESYTKGLHKIYSVWALSGQDGSSSSDISGLDAGNTALLRCWWTLQEQPTDEMKNAWNDAWCTEVNYMTWTTNKVEPIEGVYQRCMYIVALVNEFLKNIPNAPESIDKESYIAQARFNRAFAYYVLMDMFALPPFITEKNYSIEPAPLSREDLFNWIEAELNEIKPNLPSPRSEYGVADQAVASALLARMYLNAEIYTGKARYTECINACNEVIKAGYQLADNYADLFKADNGENPDTKKEIIYPIIFDGDKTQSWGMAAIIIGARGAEDKDVLLAHSGVDQGWAGFRATSNLVHLFDFQNDEEPKASEIQDKRGIFYDKGRSIDITSSVSGTFETEGWSVFKFSNLNSNGQPGKNTLWVDTDFPMFRLGDIYLMYAEAVARGGEGSKASAVEYINALRKRAYGDDKHNISENWLEENNFRNLLDERGRELYWEGIRRTDLVRFDLLTSGSYTWDFKGGINTGVGVNKRYNVYPIPVTDLTVNGNLQQNEGY
[1]
  glycan array binding signal (z-score): -0.462
[2]
  glycan array binding signal (z-score): -0.042
Fuc(a1-2)Gal(b1-4)Glc
  glycan array binding signal (z-score): -0.031
[3]
  glycan array binding signal (z-score): 2.87
Fuc(a1-2)[Gal(a1-3)]Gal
  glycan array binding signal (z-score): 1.72
[4]
  glycan array binding signal (z-score): 0.16
[5]
  glycan array binding signal (z-score): -0.162
[6]
  glycan array binding signal (z-score): -0.165
[7]
  glycan array binding signal (z-score): -0.392
[8]
  glycan array binding signal (z-score): -0.054
Gal(a1-2)Gal
  glycan array binding signal (z-score): -0.938
Gal(a1-3)Gal(b1-4)Glc
  glycan array binding signal (z-score): -0.366
[9]
  glycan array binding signal (z-score): -0.783
[10]
  glycan array binding signal (z-score): -0.391
[11]
  glycan array binding signal (z-score): 2.6
[12]
  glycan array binding signal (z-score): 2.35
[13]
  glycan array binding signal (z-score): -0.06
[14]
  glycan array binding signal (z-score): -0.549
[15]
  glycan array binding signal (z-score): -0.446
[16]
  glycan array binding signal (z-score): -0.398
[17]
  glycan array binding signal (z-score): -0.123
[18]
  glycan array binding signal (z-score): -0.291
[19]
  glycan array binding signal (z-score): 0.158
[20]
  glycan array binding signal (z-score): -0.249
[21]
  glycan array binding signal (z-score): 1.57
[22]
  glycan array binding signal (z-score): -0.046
